From PubChem BioAssay AID748 (Sanford-Burnham Center for Chemical Genomics, 2007)
Screen size: about 96,000 compounds; about 100 (0.1%) were called active.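 How the source made its calls: active means displacement above 50% at 20 µM plus a fluorescence interference ratio under 1.5; inactive means the rest.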 Only a selection was taken, and actives are over-represented in it overall. Measured potencies and affinities stand elsewhere.

Biological target: Bcl-2-like protein 10 (Homo sapiens) (UniProt Q9HD36)
Assay: displacers of TR3 peptide from Bcl-B, primary screen, selectivity assay for Bfl-1 inhibitor project, biochemical, fluorescence polarization, FITC-TR3 peptide (AID 748);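 further: plate controls were wells without compound for no effect and wells lacking Bcl-B protein for full effect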
Details: FP displacement of FITC-TR3 peptide from Bcl-B; at 20 µM; stronger effect = higher value

displacement, inactive:
COc1ccccc1NC(=O)CNC(=O)c1ccc(F)cc1 -4.7%
O=S(=O)(c1ccc(S(=O)(=O)N2CCCN(Cc3ccccc3)C2)cc1)N1CCCCCC1 0.8%
COCCCn1c2nc3ccccc3nc2c2c(=O)n(Cc3ccc(Cl)cc3)cnc21 -3.8%
O=C(CN1C(=O)C2CCCCC2C1=O)Nc1nc(-c2ccccn2)cs1 (centres undefined) -3.3%
O=C(O)C(Cc1ccccc1)n1cccc1 (centres undefined) 3.2%
COc1ccc(C)cc1NS(=O)(=O)c1cn(C)c(=O)n(C)c1=O -4.4%
Cc1ccc(CSCCNC(=O)c2ccc(N(C)S(=O)(=O)c3ccccc3)cc2)cc1 0%
N#CCCN1CCN(CCC#N)CC1 -1.9%
Brc1ccc(-c2nn3c(-c4ccco4)nnc3s2)o1 30%
CCc1ccc(-n2nc3ccc(NC(=O)c4ccc5c(c4)OCO5)cc3n2)cc1 -1%
CS(=O)(=O)N(CCc1ccccc1)CC(=O)N1CCCCC1 0.5%
Cc1oc2cc3c(C(=O)N4CCCCC4)c(C)oc3cc2c1C(=O)N1CCCCC1 6.1%
Clc1ccc2nc(CN3CCCCC3)cn2c1 10.1%
Nc1cc(C(=O)O)ccc1N1CCCCCC1 7%
O=C(CN1CCCCC1)Nc1cccc(-n2cnnn2)c1 5.6%
CCSc1nnc(NC(=O)c2ccccn2)s1 2.1%
CC1(CC(=O)O)SC(=O)NC1=O (centres undefined) -6%
O=C(CCCN1C(=O)CCC1=O)Nc1ccccc1F 38.1%
Cc1ccc(NC(=O)CCn2nc(C)cc2C)c(C)c1 -5%
O=C(O)c1cccc(N2CCCC2)c1 -2.4%
Cc1cc(C)nc(Nc2ccc(N3CCOCC3)cc2)n1 37.9%
Cc1c(Cl)cccc1-n1c(SCC(=O)NCc2ccccc2Cl)nnc1-c1ccncc1 -10.8%
Cc1cccc(C(=O)NNC2=C(C(=O)C(F)(F)F)CCC2)c1O 10.3%
COc1ccccc1-c1nn2c(-c3ccccc3Cl)nnc2s1 5.7%
COc1cc(-c2nnc(SCc3cc(=O)oc4cc(C)ccc34)o2)cc(OC)c1OC -10.8%
O=C1CCC2(C(=O)O)Sc3ccccc3N12 (centres undefined) -5.3%
Cc1nnc(-c2cccc(Br)c2)c2cn(-c3ccccc3Cl)nc12 7.2%
COCC(C)n1c(C)cc(C(=O)COC(=O)c2nc3nc(C)cc(C)n3n2)c1C (centres undefined) 9.9%
COC(=O)C1Sc2[nH]c(=O)sc2C2c3ccccc3OC(=O)C12 (centres undefined) 0%
O=C(NCc1ccco1)c1cccs1 -12.3%
O=C(Nc1ccc2c(c1)OCO2)c1cnn2c(C(F)(F)F)cc(-c3ccco3)nc12 10.1%
COC(=O)CSc1nnc(CNS(=O)(=O)c2ccc(Cl)cc2)n1C 8.2%
COc1cc(NC(=O)C2CCCCC2)c2ncccc2c1 -2.9%
CCOc1cc(N2CCOCC2)c(OCC)cc1NC(=O)c1cc(-c2ccco2)nc2ccccc12 25.3%
COc1ccc2c(c1)c(=O)oc1c(C)c(OCC(=O)N3CCc4ccccc4C3)ccc12 17.9%
Cn1c2ccccc2c2c(C(=O)NCc3ccco3)cn(C3CCCCC3)c(=O)c21 11.7%
O=C(O)c1cnn2c(C(F)(F)F)cc(-c3ccco3)nc12 35.7%
Cc1cccc(NC(=O)c2cc(-c3ccco3)nc3ccccc23)n1 41.4%
CCN(CCO)c1ccc(-n2c(N)c(C(=O)OC)c3nc4ccccc4nc32)cc1 12.6%
O=C(c1cccnc1)N1CCc2ccccc21 -1.9%
COC(=O)c1oc2ccc(Br)cc2c1NC(=O)c1ccccc1 -10.4%
O=C(CCN1CCc2ccccc2CC1)c1ccc2c(c1)OCCO2 19.8%
Cc1ccc(SCC(=O)Nc2ccc(-c3nnc(-c4ccco4)o3)cc2)cc1 -9.5%
CCOC(=O)c1snc(-c2ccc(F)cc2)c1N -3.1%
CC(CC(=O)c1cccs1)CC(=O)c1cccs1 -2.6%
CCN(CC)S(=O)(=O)c1cc(C(=O)O)c(Cl)cc1Cl -5.8%
CCOC(=O)c1nc2sc3c(c2c(=O)[nH]1)CCCC3 -2.6%
Cc1ccc(C=C2C(=O)c3ccccc3C2=O)s1 4.7%
COc1ccccc1-c1nnc2sc(COc3ccccc3)nn12 0.4%
Cc1nc(NC(=O)COC(=O)C(NC(=O)c2ccco2)C(C)C)c(Cl)cc1Cl (centres undefined) 24.3%
COc1ccc(Nc2nc(N3CCCCC3)c3ccccc3n2)cc1 6.9%
CCc1c(C)nc2[nH]nc(-c3ccccc3)n2c1=O 3.2%
COc1ccc(C2=Nn3c(nnc3-c3ccco3)SC2)cc1OC 5.3%
CCOC(=O)c1c(COC(=O)c2ccco2)nc2ccccc2[n+]1[O-] -4.9%
COc1ccc(NC(=O)C2CCCN(c3c4c(nc5ncnn35)CCC4)C2)cc1 (centres undefined) -4.1%
CCCOc1cc(C)nc(-c2ccccc2O)n1 -2.4%
O=C(Nc1ccc(-c2nnc(-c3ccco3)o2)cc1)C(c1ccccc1)c1ccccc1 3.9%
CC(C)CC(=O)c1c[nH]c(C(=O)NCCCn2ccnc2)c1 0%
Cc1cc(NC(=O)CN2CCN(S(=O)(=O)c3ccc4ccccc4c3)CC2)no1 -1%
CS(=O)(=O)Nc1ccccc1C(=O)Nc1ccc2c(c1)OCCO2 -6.4%
O=C(OCC(=O)N1CCN(C(=O)c2ccco2)CC1)c1cc(-c2ccccc2)nc2ccccc12 -78.6%
CC1(C)CC(=O)C2=C(C1)c1c(ccc3ccccc13)NC2c1ccco1 (centres undefined) -4.8%
CC1(C)C(=O)Nc2ccccc2N1C(=O)COC(=O)C1CCCCC1 -3.4%
CS(=O)(=O)N(Cc1ccc(C(=O)Nc2ccccc2Sc2ccccc2)cc1)c1ccccc1 -11.2%
